PubChem BioAssay AID540301 (National Center for Advancing Translational Sciences (NCATS), 2011)
Some of the results follow. Records with an inconclusive call do not appear. Unmarked numbers belong to inactive results. The call rests on the fitted dose curve; in most records, active means well fitted curve in the direction sought with a large enough effect; inconclusive means small, poorly fitted or top-dose-only effect, or another doubt; inactive means no such curve, though single readings can be large or run the other way.

Experiment: Inhibitors of DNA Polymerase Beta: Hit Validation in HIV-RT Assay
Conditions: HIV-1 RT polymerase activity, counter-screen; series mostly up to 57.1 µM; activity % (negative = inhibition, positive = activation): at the top concentration
Description: The base excision repair system in human cells is a target for therapeutic modulation of the response to irradiation treatment and DNA-damaging drugs. A key enzyme in this system is the bi-functional DNA polymerase known as DNA polymerase beta (pol b). […] Using an integrated approach involving discovery of small molecule probes for pol b via qHTS and validation by crystallography and kinetics along with cell-based validation experiments, we will test the hypothesis that base excision repair can be strategically modulated in human cells by targeting pol b. Thus, we anticipate the pol b-specific probes emerging from this research will serve as starting points in the development of clinical agents for use in down regulation of DNA base excision repair during therapeutic interventions against cancer.
After the completion of the qHTS against the Molecular Libraries Small Molecular Repository (MLSMR), cherry picked compounds were confirmed in the primary qHTS pol beta assay and further characterized in several follow-up assays. To avoid compound promiscuity, we selected a completely unrelated viral polymerase to polymerase beta, HIV reverse transcriptase(RT) as a counter screen. There are distinct differences between the two polymerases, such as source of host and HIV RT is responsible for transcribing the virus' single stranded RNA into double-stranded DNA after entry into its host cell. […] To us, a favorable outcome in this assay is inactivity.
NIH Chemical Genomics Center [NCGC]
NIH Molecular Libraries Probe Centers Network [MLPCN]
Assay Submitter (PI): Samuel Wilson, National Institute of Environmental Health Sciences (NIEHS), NIH
A stepwise description of the 1536-well assay is shown in next Table. Three microliters of reagents (buffer in column 3 and 4 as negative control and 10 nM Pol beta in columns 1, 2, and 5-48) was dispensed into 1,536-well black solid-bottomed plate. Compounds (23 nL) were transferred via Kalypsys pin tool equipped with 1536-pin array (10 nL slotted pins, V&P Scientific, San Diego, CA). The plates were incubated for 15 min at room temperature, and 1 uL substrate (50 nM final concentration) were added to start the reaction and immediately read at 0 min read on Viewlux reader. The plate were further incubated for 10 min at room temperature, and then read on Viewlux again. Throughout the screen, reagent bottle and all liquid lines were chilled and made light-tight to minimize reagent degradation. All screening operations were performed on a fully integrated robotic system (Kalypsys, San Diego, CA) containing one RX-130 and two RX-90 anthropomorphic robotic arms (Staubli, Duncan, SC). Library plates were screened starting from the lowest and proceeding to the highest concentration, and a double-dipping step of the highest concentration was required to access higher concentrations of compounds. Vehicle-only plates, with DMSO being pin-transferred to the entire column 5-48 compound area, were inserted uniformly at the beginning and the end of each library in order to monitor for and record any shifts in the background, which can be affected by reagent dispensers or loss in enzyme activity overtime. Screening data were corrected, normalized, and concentration-effect relationships were derived by using publicly-available curve fitting algorithms developed in-house (http://ncgc.nih.gov/pub/openhts). A four parameter Hill equation was fitted to the concentration-response data by minimizing the residual error between the modeled and observed responses.

SMILES | activity % (negative = inhibition, positive = activation) [%]
Cc1ccc(C(=O)Oc2coc(CSc3nnc(NC(=O)c4cccs4)s3)cc2=O)cc1C | 30
COc1cc([C@H](Cc2ccccc2)NC(C)=O)oc(=O)c1 | -11.1
Cc1c(CCC(=O)O)c(=O)oc2c(C)c(OCc3ccccc3Cl)ccc12 | 31.4
O=C(c1cc2c(s1)CCC2)N1CCN(c2ccccc2)CC1 | 32.1
O=C(Nc1ccc(S(=O)(=O)Nc2nccs2)cc1)c1cc(-c2ccncc2)nc2ccccc12 | 20.5
Cc1ccc2nc(-c3ccncc3)cc(C(=O)Nc3ccc(OC(F)F)cc3)c2c1 | 31.2
COc1ccc(Cc2nnc(NC(=O)Cc3cccs3)s2)cc1 | 26.1
